target: Hepatocyte growth factor receptor (Homo sapiens) (UniProt P08581); conditions: at 0.1 µM
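Also: reported values are means of MET inhibition.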

Sequence of Hepatocyte growth factor receptor (Homo sapiens) (P08581 whole entry): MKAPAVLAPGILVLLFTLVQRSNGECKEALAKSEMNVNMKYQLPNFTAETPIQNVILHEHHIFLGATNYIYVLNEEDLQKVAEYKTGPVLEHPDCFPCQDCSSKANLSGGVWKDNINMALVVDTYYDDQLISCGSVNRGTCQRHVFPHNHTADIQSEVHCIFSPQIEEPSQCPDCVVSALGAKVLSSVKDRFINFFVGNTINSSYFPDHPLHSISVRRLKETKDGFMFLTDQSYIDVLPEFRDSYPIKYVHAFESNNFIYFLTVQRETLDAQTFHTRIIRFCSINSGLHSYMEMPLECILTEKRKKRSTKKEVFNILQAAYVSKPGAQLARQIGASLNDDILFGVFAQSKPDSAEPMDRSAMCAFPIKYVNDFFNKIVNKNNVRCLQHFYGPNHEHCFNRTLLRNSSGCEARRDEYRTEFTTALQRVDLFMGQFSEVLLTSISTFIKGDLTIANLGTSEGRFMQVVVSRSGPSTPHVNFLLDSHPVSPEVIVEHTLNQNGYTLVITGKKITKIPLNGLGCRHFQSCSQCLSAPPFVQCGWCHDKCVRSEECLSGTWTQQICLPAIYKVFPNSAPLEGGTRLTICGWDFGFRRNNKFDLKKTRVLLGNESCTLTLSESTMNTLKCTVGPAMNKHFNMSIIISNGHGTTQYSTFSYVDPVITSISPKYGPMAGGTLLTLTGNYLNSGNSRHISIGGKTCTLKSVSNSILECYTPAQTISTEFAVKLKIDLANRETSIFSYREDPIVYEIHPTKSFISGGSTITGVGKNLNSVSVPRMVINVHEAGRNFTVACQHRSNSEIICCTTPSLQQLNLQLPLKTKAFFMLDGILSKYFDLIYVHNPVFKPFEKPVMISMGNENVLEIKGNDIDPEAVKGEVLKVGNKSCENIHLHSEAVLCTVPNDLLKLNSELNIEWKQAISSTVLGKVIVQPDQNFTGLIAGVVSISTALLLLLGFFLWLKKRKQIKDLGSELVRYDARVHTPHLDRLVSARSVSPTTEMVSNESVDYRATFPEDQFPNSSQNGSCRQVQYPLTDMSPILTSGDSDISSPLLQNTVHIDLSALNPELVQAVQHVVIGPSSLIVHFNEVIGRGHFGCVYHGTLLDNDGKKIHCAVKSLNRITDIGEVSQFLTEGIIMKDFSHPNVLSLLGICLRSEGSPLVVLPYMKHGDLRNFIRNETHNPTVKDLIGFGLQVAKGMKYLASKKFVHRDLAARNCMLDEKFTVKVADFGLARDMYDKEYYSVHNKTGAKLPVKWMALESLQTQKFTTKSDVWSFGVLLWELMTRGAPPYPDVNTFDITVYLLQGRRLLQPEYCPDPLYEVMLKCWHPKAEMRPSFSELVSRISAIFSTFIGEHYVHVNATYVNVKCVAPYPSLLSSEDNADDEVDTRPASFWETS

| SMILES | inhibition [%] |
| --- | --- |
| COc1cccc(-n2ncc3c(N/N=C/c4ccc(C)cc4)ncnc32)c1 | -2.1 |
| COc1cc2ncnc(Nc3ccc4c(cnn4Cc4ccccc4)c3)c2cc1OC | 2.31 |
| Cc1ccc(NC(=O)CC2CC2)cc1-c1ccc(C(=O)NCC2CC2)cc1 | 7.51 |
| COc1ccc2ncnc(Nc3ccc(OCc4ccccc4)cc3)c2c1 | -2.88 |
| Nc1nccc(-c2c(-c3ccc(F)cc3)ncn2CCCN2CCOCC2)n1 | 3.68 |
| CN(C)C(=O)O[C@@H]1CN[C@@H](C#Cc2cc3ncnc(Nc4ccc(OCc5cccc(F)c5)c(Cl)c4)c3s2)C1 | 5.31 |
| Cc1cc(O)cc(C)c1/C=C/c1cncc(C(=O)N(C)C)c1 | 1.87 |
| Cc1cc(-c2ccccn2)cc(C)c1/C=C/c1cncc(-c2nn[nH]n2)c1 | 2.88 |
| CN(C)C(=O)O[C@H]1CN[C@H](C#Cc2cc3ncnc(Nc4ccc(OCc5cccc(F)c5)c(Cl)c4)c3s2)C1 | 1.84 |
| Oc1cccc(-c2nc(-c3ccccc3)[nH]c2-c2ccncc2)c1 | 6.73 |
| c1ccc(Cc2nc3ccc(Nc4ncnc5ccccc45)cc3[nH]2)cc1 | 4.71 |
| CCn1c(-c2nonc2N)nc2ccc(F)cc21 | 8.56 |
| Cc1ccc2c(-c3ccnc(Nc4ccc5c(c4)OCCO5)n3)c(-c3ccc(C(F)(F)F)cc3)nn2n1 | 6.93 |
| N#Cc1c(NC(=O)c2ccccc2F)sc2c1CCCC2 | 10.5 |
| CCOc1nccc2c1nc(-c1nonc1N)n2CC | 4.49 |
| Nc1ccc(C#Cc2cncnc2Nc2ccc(OCc3cccc(F)c3)c(Cl)c2)cc1 | 1.74 |
| Cc1nc(-c2ccccc2)n2nc(NCCCN3CCOCC3)ncc12 | 2.77 |

| SMILES | inhibition [%] |
| --- | --- |
| CN(c1ccc(NC(=O)Nc2ccc(OC(F)(F)F)cc2)cc1)c1ccnc(Nc2cccc(S(N)(=O)=O)c2)n1 | 34.4 |
| COc1ccc(-c2nn3ncccc3c2-c2ccnc(Nc3cccc(C(F)(F)F)c3)n2)cc1 | 6.61 |
| COC(=O)c1ccc2c(c1)C(=Cc1cc(Br)c(O)c(Br)c1)C(=O)N2 | 2.4 |
| Cc1ccc2c(-c3ccnc(Nc4cccc(C(F)(F)F)c4)n3)c(-c3ccccc3)nn2n1 | 13.9 |
| NS(=O)(=O)c1ccc(Nc2cc(-c3cccc(O)c3)n[nH]2)cc1 | 5.16 |
| COc1cc(/C=N/Nc2ncnc3c2cnn3C(C)C)ccc1O | 4.44 |
| Cc1ccc2c(c1)/C(=N/Nc1ccc(S(N)(=O)=O)cc1)C(=O)N2 | 1.07 |
| OCc1ccc(-c2nc(-c3ccccn3)c(-c3ccc4c(c3)OCO4)[nH]2)cc1 | 11.7 |
| CC(C)c1ccc(Nc2nccc(-c3cnn4ncccc34)n2)cc1 | 4.89 |
| O=S(=O)(CCOCc1ccc(-c2ccc3ncnc(Nc4ccc(OCc5cccc(F)c5)c(Cl)c4)c3c2)o1)c1ccccc1 | 0.79 |
| O=C1Nc2ccccc2/C1=C/Nc1ccc2[nH]c(=O)[nH]c2c1 | 7.49 |
| CCCN1CCCC(c2ccc(Nc3nc(Nc4cc(F)ccc4C(N)=O)c4cc[nH]c4n3)c(OC)c2)C1 (stereo not drawn) | 2.96 |
| CN(C)c1cc2c(Nc3ccc4c(cnn4Cc4ccccc4)c3)ncnc2cn1 | 5.12 |
| CCS(=O)(=O)c1ccc(OC)c(Nc2nccc(N(C)c3ccc4c(C)n[nH]c4c3)n2)c1 | 3.86 |
| CCn1c(-c2nonc2N)nc2c(C#CC(C)(C)O)nc(OCCNC)cc21 | 4.48 |
| COc1cc(Nc2nccc(-c3cnn4ncccc34)n2)cc(OC)c1 | 4.01 |
